Assay results: PubChem BioAssay (NCATS)
A number with no mark means an inactive call. Records with an inconclusive call do not appear. Activity calls are given as the source filed them. Unless noted, calls follow the shape of the dose curve; as a rule, active = well fitted curve in either direction with a large enough effect (not every such curve was filed as active); inconclusive = small, poorly fitted or top-dose-only effect, or another doubt; inactive = flat fitted curve, though single readings scatter.

What was measured:
[1] = target: Lysosomal acid glucosylceramidase (Homo sapiens) (UniProt P04062); test: Glucocerebrosidase-p2 (AID 348; in the data active = potency below about 10 µM; also: potency is read from the fitted curve at half-maximal effect); settings: purified GBA, blue fluorogenic substrate, 40 min
Lysosomal acid glucosylceramidase (Homo sapiens), sequence (P04062 whole entry, looked up): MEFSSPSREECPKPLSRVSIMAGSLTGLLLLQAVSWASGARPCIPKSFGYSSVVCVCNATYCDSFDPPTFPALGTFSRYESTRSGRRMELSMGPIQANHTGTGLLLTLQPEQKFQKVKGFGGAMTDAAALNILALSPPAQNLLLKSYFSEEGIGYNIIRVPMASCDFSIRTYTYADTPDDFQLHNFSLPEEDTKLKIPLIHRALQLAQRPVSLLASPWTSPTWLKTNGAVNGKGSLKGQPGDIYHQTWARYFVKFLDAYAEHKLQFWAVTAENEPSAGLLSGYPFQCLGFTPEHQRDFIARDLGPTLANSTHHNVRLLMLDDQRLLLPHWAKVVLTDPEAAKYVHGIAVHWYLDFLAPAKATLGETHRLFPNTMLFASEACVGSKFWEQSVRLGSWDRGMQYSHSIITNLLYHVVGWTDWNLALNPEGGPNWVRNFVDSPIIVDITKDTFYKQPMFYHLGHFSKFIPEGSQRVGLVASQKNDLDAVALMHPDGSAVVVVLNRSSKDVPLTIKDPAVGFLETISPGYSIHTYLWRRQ
Outline: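 Compounds titrated from 0.6 nM upwards against 0.2 nM enzyme in pH 5.9 citric acid/KH2PO4, taurocholate, tween-20; blue fluorogenic substrate 80 uM, 40 min room temperature, stopped and read Ex 365/Em 440 for AC50.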

[2] = AP1 Signaling Pathway (AID 357); settings: ME-180 AP-1-bla reporter, EGF-induced, beta-lactamase ratio, 5 h; at 7.69 µM (top of the series) unless noted;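 also: ME-180 reporter cells stimulated with EGF at its EC50 level; % is scaled to controls: 0 for no effect and ±100 for the full control effect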
Outline: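 First, ME-180 AP-1-bla cells were cultured overnight at 37 °C in low-serum Opti-MEM. Next, titrated compounds with EC50 EGF were incubated 5 hours. Finally, CCF4 was added for 2.5 hours and the 460/530 nm ratio recorded.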

[3] = NFAT Signaling Pathway (AID 444); settings: Jurkat NFAT-bla M1, carbachol, beta-lactamase ratio, 5 h; at 7.69 µM (top of the series) unless noted;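 also: carbachol stimulus at about its EC50 of 1 µM final; % is scaled to controls: 0 for no effect and ±100 for the full control effect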
Outline: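 Jurkat cells carrying an NFAT-driven β-lactamase reporter and co-transfected muscarinic M1 receptor were treated with compound plus carbachol (1 uM final, an EC50 level) for 5 h at 37 °C. CCF4 loading followed for 1 h at RT; 460/530 nm ratio gave %activity.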

[4] = Stat Signaling Pathway (AID 446); settings: ME-180 (cervical carcinoma) SIE beta-lactamase reporter, IL-6 stimulated, 5 h; at 7.69 µM (top of the series) unless noted;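 also: ME-180 cervical cancer cells given 40 pM IL-6 alongside compound; SIE-controlled beta-lactamase reporter measured as 460/530 nm FRET emission ratio; % is scaled to controls: 0 for no effect and ±100 for the full control effect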
Outline: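 IL-6/STAT signaling read in ME-180 cells via an SIE beta-lactamase reporter. Stimulus was 40 pM IL-6 (its AC50) for 5 hrs, so both activation and inhibition register.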

[5] = target: Glucocorticoid receptor (Homo sapiens) (UniProt P04150); test: GR-EFC Redistribution (AID 451; calls by dose curve; also: potency is read from the fitted curve at half-maximal effect); settings: CHO-K1 GR-EFC translocation, beta-gal luminescence, 2 h
Glucocorticoid receptor (Homo sapiens), sequence (P04150 whole entry, looked up, the tested form may be a part): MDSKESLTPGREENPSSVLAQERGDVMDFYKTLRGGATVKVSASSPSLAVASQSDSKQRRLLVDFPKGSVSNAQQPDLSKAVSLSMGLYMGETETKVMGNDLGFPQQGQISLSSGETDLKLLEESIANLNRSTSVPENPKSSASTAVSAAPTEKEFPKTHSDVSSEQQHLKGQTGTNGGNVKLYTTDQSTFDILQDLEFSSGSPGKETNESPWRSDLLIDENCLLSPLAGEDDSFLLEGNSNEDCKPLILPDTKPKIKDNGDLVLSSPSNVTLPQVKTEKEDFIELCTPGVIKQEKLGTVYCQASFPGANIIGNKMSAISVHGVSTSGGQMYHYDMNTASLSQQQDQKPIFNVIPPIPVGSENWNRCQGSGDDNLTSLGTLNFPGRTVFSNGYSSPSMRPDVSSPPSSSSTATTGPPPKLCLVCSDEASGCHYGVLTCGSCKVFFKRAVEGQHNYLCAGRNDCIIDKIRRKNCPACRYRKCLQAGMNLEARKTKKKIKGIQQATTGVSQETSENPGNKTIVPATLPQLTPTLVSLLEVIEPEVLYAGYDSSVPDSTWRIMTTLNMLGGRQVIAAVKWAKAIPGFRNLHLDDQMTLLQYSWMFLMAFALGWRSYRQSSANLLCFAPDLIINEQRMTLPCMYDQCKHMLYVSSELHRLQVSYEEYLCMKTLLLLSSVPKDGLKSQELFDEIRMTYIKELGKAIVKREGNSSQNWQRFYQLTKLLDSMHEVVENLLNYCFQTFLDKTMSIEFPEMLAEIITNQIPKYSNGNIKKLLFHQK
Outline: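 CHO-K1 cells stably expressing nuclear-localized β-gal enzyme acceptor and GR fused C-terminally to the enzyme donor fragment; ligand-driven nuclear translocation restores β-gal by complementation. Compounds titrated up to 46 uM final, 2 h at 37 °C; luminescence read.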

[6] = target: Mitogen-activated protein kinase 10 (Mus musculus) (UniProt Q61831); test: JNK3 AlphaScreen Assay (AID 530); settings: JNK3 lysate, c-Jun phosphorylation; series mostly up to 57.1 µM;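 also: kinase came from lysate of stimulated human HepG2 cells; signal reports phosphorylation of biotinylated GST-cJun 1-79 at Ser73 with 10 µM ATP; % is scaled to controls: 0 for no effect and ±100 for the full control effect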
Outline: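 JNK3 came from HepG2 lysates pre-activated with IL-1beta and TNF-alpha and phosphorylated biotinylated GST-cJun (1-79) at 10 uM ATP, pH 7.6, room temperature. Compounds were titrated. AlphaScreen signal used anti-phospho-cJun (Ser73) antibody.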

[7] = target: 3',5'-cyclic-AMP phosphodiesterase 4B (Homo sapiens) (UniProt Q07343); test: qHTS Assay for Inhibitors of PDE-IV (AID 607; active = well fitted activation curve with a large enough effect in the main read-out, with a control signal flat, not every such curve was filed as active; also: % of control where 0% means no effect); settings: HEK293 ACTOne CNG channel cells, membrane potential fluorescence; series mostly up to 22.9 µM
3',5'-cyclic-AMP phosphodiesterase 4B (Homo sapiens), sequence (Q07343 whole entry, looked up): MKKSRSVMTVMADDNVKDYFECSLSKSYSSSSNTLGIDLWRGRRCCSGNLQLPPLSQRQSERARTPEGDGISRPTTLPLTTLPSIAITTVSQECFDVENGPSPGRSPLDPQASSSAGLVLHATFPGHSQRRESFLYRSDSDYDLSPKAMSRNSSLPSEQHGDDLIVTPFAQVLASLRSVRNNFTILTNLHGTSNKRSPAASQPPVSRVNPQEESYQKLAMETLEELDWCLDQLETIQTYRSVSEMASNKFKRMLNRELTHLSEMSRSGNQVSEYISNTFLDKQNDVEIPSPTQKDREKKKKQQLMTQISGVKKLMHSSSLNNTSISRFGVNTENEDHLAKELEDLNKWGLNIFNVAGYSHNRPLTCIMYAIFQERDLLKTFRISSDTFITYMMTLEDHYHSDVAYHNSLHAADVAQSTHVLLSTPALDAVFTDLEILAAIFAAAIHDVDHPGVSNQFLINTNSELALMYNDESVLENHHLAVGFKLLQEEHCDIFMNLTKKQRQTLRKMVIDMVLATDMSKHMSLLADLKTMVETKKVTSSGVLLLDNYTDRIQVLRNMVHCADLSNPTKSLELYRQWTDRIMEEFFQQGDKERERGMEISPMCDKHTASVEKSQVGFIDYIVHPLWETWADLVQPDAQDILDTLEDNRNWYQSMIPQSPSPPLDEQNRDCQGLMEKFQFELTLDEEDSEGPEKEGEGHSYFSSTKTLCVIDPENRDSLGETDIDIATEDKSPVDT
Outline: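 Live HEK293 cells with a modified cyclic nucleotide-gated (CNG) channel report intracellular cAMP via membrane-potential dye fluorescence (ex 535/em 590 nm). Endogenous PDE-IV was targeted. Compounds were tested at up to 22.9 uM final; RO 20-1724 100 uM served as control.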

[8] = target: Glucocorticoid receptor (Homo sapiens) (UniProt P04150); test: GR-GFP Redistribution (AID 450;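 active = compounds whose dose series gives a full or clear partial fitted curve of increased nuclear translocation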; also: potency is read from the fitted curve at half-maximal effect); settings: U2OS GR-GFP nuclear translocation, laser cytometry, 2 h
[9] = target: Cytochrome P450 2D6 (Homo sapiens) (UniProt P10635); test: qHTS Assay for Inhibitors and Substrates of Cytochrome P450 2D6 (AID 891; active = well fitted curve in the direction sought with a large enough effect; an effect the other way counts as inactive or inconclusive;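 also: luciferin methyl ether substrate demethylated by CYP2D6 with NADPH regeneration; % is scaled to controls: 0 for no effect and ±100 for the full control effect; nearly all actives have a fitted effect of over 60% in size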); settings: recombinant CYP2D6, luciferin-ME EGE luminescence; series mostly up to 11.4 µM
Cytochrome P450 2D6 (Homo sapiens), sequence (P10635 whole entry, looked up): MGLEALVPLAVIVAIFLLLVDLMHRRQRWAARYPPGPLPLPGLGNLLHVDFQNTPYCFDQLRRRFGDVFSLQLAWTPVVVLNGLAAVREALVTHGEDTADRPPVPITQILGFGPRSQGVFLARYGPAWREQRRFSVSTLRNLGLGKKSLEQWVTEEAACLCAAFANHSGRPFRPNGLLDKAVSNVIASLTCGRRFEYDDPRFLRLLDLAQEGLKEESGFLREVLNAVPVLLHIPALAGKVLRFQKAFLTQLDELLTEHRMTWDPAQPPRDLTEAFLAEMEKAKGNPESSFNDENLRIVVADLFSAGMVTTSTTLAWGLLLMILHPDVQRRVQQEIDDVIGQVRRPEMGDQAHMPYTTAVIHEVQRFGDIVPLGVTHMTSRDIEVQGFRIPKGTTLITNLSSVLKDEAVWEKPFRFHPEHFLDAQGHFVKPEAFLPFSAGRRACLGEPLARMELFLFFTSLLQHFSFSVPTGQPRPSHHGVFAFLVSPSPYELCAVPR
Outline: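 Human CYP2D6 (5 nM) with 30 uM Luciferin-ME EGE (at Km) in 100 mM KPO4, compound preincubated 10 min, then NADPH regeneration system for 60 min at room temperature. Luciferin read by luminescence; normalized to 1.43 uM quinidine.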

[10] = target: Cytochrome P450 3A4 (Homo sapiens) (UniProt P08684); test: qHTS Assay for Activators of Cytochrome P450 3A4 (AID 885; active = well fitted curve in the direction sought with a large enough effect; an effect the other way counts as inactive or inconclusive; also: potency is read from the fitted curve at half-maximal effect; nearly all actives have a fitted effect of over 65% in size); settings: recombinant CYP3A4, Luciferin-PPXE luminescence, 60 min; series mostly up to 57.1 µM
Cytochrome P450 3A4 (Homo sapiens), sequence (P08684 whole entry, looked up): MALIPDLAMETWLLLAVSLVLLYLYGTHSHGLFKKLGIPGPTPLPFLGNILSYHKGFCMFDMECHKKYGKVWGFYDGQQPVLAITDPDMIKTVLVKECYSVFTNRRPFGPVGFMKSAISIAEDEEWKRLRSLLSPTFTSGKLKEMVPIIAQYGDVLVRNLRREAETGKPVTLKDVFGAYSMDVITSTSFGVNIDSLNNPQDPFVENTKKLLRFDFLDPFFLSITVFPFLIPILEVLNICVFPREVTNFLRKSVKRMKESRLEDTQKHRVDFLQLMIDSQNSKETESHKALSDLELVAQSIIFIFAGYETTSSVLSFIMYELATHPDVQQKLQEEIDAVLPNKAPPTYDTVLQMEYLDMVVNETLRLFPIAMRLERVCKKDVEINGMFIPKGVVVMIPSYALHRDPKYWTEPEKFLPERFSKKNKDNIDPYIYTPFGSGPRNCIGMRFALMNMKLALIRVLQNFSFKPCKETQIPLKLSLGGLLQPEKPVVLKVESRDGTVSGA
Outline: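 Quantitative HTS format: compounds preincubated with 20nM human CYP3A4 and Luciferin-PPXE substrate at KM, reaction started by NADPH regeneration, stopped after 60 min, luciferase luminescence read 20 min later.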

[11] = target: Cytochrome P450 1A2 (Homo sapiens) (UniProt P05177); test: p450-cyp1a2 (AID 410; calls by dose curve;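 also: -100% = full effect of reference inhibitor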); settings: recombinant CYP1A2, luciferin-ME demethylation, luminescence; series mostly up to 11.4 µM
Cytochrome P450 1A2 (Homo sapiens), sequence (P05177 whole entry, looked up): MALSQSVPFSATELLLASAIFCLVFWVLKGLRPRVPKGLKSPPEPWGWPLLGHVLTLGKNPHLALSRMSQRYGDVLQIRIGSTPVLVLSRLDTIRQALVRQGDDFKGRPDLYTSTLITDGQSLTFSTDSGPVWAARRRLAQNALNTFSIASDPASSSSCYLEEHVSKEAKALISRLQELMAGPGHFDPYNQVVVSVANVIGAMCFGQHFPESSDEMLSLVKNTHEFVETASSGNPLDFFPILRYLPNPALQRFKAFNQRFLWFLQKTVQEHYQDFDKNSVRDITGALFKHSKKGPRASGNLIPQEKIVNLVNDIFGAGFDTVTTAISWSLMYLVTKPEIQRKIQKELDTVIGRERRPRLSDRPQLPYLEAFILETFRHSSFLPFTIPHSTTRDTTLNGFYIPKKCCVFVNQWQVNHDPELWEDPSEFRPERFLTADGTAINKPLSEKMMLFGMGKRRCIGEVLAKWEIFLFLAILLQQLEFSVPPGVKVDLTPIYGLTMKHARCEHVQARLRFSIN
Outline: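 Inhibition was calculated relative to 57 uM furafylline (full inhibition). The reaction used human CYP1A2 at 20nM with Luciferin-ME at its Km, 100uM, driven by an NADPH-regenerating system for 60 min at room temperature.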

SMILES | Potency [1] | activity change, negative = inhibition [2] | activity change, negative = inhibition [3] | activity, negative = inhibition [4] | Potency [5] | activity change, negative = inhibition [6] | outcome [7] | Potency [8] | Potency [9] | Potency [10] | Potency [11] | activity change, negative = inhibition [11]
N#CS.N=C=S.N=C=S.[Cu].[NH2-].[NH2-].[NH2-].[NH2-].c1ccc2ncccc2c1 | > 11.4 µM | -1.15% | 0.5% | -4.61% | > 9.22 µM | 0.42% [at 11.4 µM] | inactive | – | – | – | – | –
CCN=C=NCCCN(C)C | > 11.4 µM | 5.33% | 4.76% | 2.84% | > 9.22 µM | -0.714% [at 11.4 µM] | inactive | > 46 µM | inactive | – | – | –
NS(=O)(=O)C[C-]1C=C[CH]([Sb-]([Cl])([Cl])([Cl])([Cl])[Cl])C=C1.c1ccncc1 (stereo not given) | > 11.4 µM | 2.96% | 2.26% | 19.7% | – | 4.62% [at 11.4 µM] | inactive | – | – | – | – | –
CC(=O)O[C@H]1CC[C@@]2(C)[C@@H](CC[C@H]3[C@H]2CC(=O)[C@]2(C)[C@@H]3C[C@@H](N3CC3)[C@H]2C(C)=O)C1 | > 11.4 µM | 4.13% | 13.1% | 5.02% | > 9.22 µM | -0.773% [at 11.4 µM] | inactive | > 46 µM | – | 3.98 µM (active) | – | –
O.O.[NH-]C1(C(=O)O)CCCC1.[NH-]C1(C(=O)O)CCCC1.[Ni+2] | > 11.4 µM | 8.54% | -0.81% | -5.65% | > 9.22 µM | -2.59% [at 11.4 µM] | inactive | > 46 µM | – | – | – | –
COc1ccc(C[C@@H]2C(=O)N[C@H](C)C(=O)N(C)[C@@H]3C(=O)N(C)[C@@H](Cc4ccc(O)c(c4)Oc4ccc(cc4)[C@H]3O)C(=O)N[C@@H](C)C(=O)N[C@H](C)C(=O)N2C)cc1 | > 11.4 µM | -121% (active) | -133% (active) | -105% (active) | > 9.22 µM | 3.04% [at 11.4 µM] | inactive | > 46 µM | – | – | – | –
O=[As](O)(O)c1ccc(NCc2ccccc2)cc1 | > 11.4 µM | -4.31% | 11% | 11.2% | > 9.22 µM | 1.56% [at 11.4 µM] | inactive | – | inactive | – | – | –
O=C(Nc1ccc([As](=O)(O)O)cc1)Nc1cccc(Cl)c1Cl | > 11.4 µM | -0.577% | 6.56% | – | > 9.22 µM | 0.483% [at 11.4 µM] | inactive | – | – | – | – | –
O[C@H](CN1CC1)[C@@H](O)CN1CC1 | – | 10.5% | -21.2% | 2.88% | > 9.22 µM | 2.9% [at 11.4 µM] | inactive | > 46 µM | – | – | inactive | –
CC1(C)CCC(C)(C)c2c1ccc(O)c2Cc1c(O)ccc2c1C(C)(C)CCC2(C)C | > 11.4 µM | -8.54% | – | 0.741% | > 9.22 µM | -1.06% [at 11.4 µM] | inactive | – | – | – | – | –
CN1C[C@H](C(=O)N[C@@]2(C)O[C@@]3(O)[C@H]4CCCN4C(=O)[C@@H](Cc4ccccc4)N3C2=O)C=C2c3cccc4[nH]cc(c34)C[C@@H]21 | > 11.4 µM | 2.32% | – | 0.776% | > 9.22 µM | -2.44% [at 11.4 µM] | inactive | > 46 µM | – | – | – | –
N#CCCCC[N+]12CN3CN(CN(C3)C1)C2 | – | 12.8% | 5.06% | -17.9% | > 9.22 µM | 0.429% [at 11.4 µM] | inactive | > 46 µM | – | – | – | 15% [at 2.29 µM]
O=C(O)CNC(=O)c1ccc([As](=O)(O)O)cc1 | > 11.4 µM | 9.68% | – | 12.9% | > 9.22 µM | – | inactive | > 46 µM | – | – | – | –
O=C(O)[C@@H]1[C@H](C(=O)O)[C@]2(Cl)C(Cl)=C(Cl)[C@@]1(Cl)C2(Cl)Cl | > 11.4 µM | – | 11.1% | 3.47% | > 9.22 µM | 0.126% [at 11.4 µM] | inactive | – | – | – | inactive | –
O=C(N1CCOCC1)C1(c2ccccc2)CCNCC1 | > 11.4 µM | -2.66% | – | 8.97% | > 9.22 µM | 3.92% [at 11.4 µM] | inactive | > 46 µM | – | – | – | –
